From publication PMC4336329 (PLoS ONE, 2015)
The whole screen tested about 310,000 compounds, of which about 14,000 (4.5%) showed an effect of 50% or more. Effects have a minus sign here. The sample as a whole holds a higher share of strong results than the screen did.

Target: human ether-à-go-go-related gene (hERG) potassium channel (human, UniProt Q12809)
Test: primary screen, population patch clamp on CHO cells stably expressing hERG; higher = less effect of the substance
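Note: peak tail current of the secondary pulse compared with the same well before compound.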

Sequence of human ether-à-go-go-related gene (hERG) potassium channel (Q12809 whole entry, looked up): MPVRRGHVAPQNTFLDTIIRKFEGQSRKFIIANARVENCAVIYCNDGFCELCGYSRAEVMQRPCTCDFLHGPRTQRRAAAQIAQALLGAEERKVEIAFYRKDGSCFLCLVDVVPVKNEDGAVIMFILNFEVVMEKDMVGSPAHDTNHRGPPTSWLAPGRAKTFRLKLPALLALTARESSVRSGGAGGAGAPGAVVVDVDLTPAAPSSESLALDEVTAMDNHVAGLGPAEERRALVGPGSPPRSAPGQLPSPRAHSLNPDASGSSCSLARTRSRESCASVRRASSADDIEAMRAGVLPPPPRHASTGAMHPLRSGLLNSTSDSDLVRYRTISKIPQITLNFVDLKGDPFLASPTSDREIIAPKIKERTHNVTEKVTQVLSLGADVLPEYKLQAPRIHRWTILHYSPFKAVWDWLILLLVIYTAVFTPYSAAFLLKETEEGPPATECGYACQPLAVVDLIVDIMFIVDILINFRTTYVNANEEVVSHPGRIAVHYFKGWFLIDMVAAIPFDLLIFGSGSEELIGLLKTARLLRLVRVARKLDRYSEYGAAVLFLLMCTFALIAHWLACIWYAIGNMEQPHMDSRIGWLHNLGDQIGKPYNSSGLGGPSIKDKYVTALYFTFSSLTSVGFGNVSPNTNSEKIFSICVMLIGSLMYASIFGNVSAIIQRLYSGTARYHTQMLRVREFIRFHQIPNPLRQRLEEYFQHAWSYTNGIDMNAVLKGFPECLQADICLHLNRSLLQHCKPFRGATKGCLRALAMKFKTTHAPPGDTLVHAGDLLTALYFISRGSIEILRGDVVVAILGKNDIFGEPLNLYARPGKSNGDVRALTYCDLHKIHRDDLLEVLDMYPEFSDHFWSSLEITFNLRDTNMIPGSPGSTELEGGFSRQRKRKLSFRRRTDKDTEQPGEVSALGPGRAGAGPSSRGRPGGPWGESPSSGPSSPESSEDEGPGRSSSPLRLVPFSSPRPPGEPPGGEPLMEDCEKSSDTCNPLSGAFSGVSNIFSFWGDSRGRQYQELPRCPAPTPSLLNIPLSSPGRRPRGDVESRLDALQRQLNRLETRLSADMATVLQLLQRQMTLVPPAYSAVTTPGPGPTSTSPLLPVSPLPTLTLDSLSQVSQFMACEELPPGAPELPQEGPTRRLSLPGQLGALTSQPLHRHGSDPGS

| SMILES | hERG current change (%, negative = inhibition) at 10uM [%] |
| --- | --- |
| COC(=O)C1=C(C(=O)OC)[C@@H]2N(C)c3ccc(OC)cc3[C@@]23C[C@@H](C(=O)OC)N(C(=O)CC(C)C)C3=N1 | -14.9 |
| CN(C)S(=O)(=O)N(CC(=O)NCc1ccccc1)c1ccccc1 | 1.87 |
| CCc1cccc(NC(=O)COC(=O)C2CCN(c3ccc(C(F)(F)F)cn3)CC2)c1 | -4.68 |
| O=C(/C(=N\Nc1ccc(Br)cc1)Sc1nnnn1-c1ccccc1)c1ccccc1 | 13.8 |
| O=C(Nc1ccc(O)c(C(=O)O)c1)c1ccc2c(c1)C(=O)N(CC1CCCO1)C2=O (stereo not shown) | 6.21 |
| O=C(COc1ccc(Br)cc1Cl)NC(=S)N1CCc2ccccc21 | 21.7 |
| CCC(Sc1nnc(-c2ccc(C)c(Cl)c2)n1CC)C(=O)Nc1nccs1 (stereo not shown) | -20.6 |
| COc1ccc(CC(=O)Nc2cc(S(=O)(=O)N3CCCCC3)ccc2N2CCN(C)CC2)cc1 | -54 |
| N/C(=N\OC(=O)c1ccc(=O)n(Cc2ccc(Cl)cc2)c1)c1ccccn1 | -33.2 |
| COC(=O)c1cccc(NC(=O)c2ccc3c(c2)C(=O)N(CC2CCCO2)C3=O)c1 (stereo not shown) | -24.3 |
| Cc1cccnc1NC(=O)c1ccc(Cl)c(S(=O)(=O)N2CCCCC2)c1 | -21.7 |
| CC1N(C)c2cc(NC(=O)c3cccs3)c(P(=O)(Nc3ccc([N+](=O)[O-])cc3)N3CCOCC3)cc2C1(C)C (stereo not shown) | 12.2 |
| CCc1c(C)nc(SCC(=O)N2CCCCC2)[nH]c1=O | 3.18 |
| O=C(Nc1ccc(F)c(Cl)c1)C1CCCC1 | 25.2 |
| CCCn1c(=N)c(C#N)cc2c(=O)n3ccccc3nc21 | -9.89 |
| CCOc1ccc(C(=O)C[n+]2ccc(C(=O)NCCO)cc2)cc1.[Br-] | 18.3 |
| Cc1cccc(-n2nnc3c(=O)n(Cc4ccccn4)cnc32)c1 | -7.65 |
| Cc1ccc(N2C(=O)CC(Nc3ccc(Cl)c(S(=O)(=O)N(C)C)c3)C2=O)c(C)c1 (stereo not shown) | -4.31 |
| CCCCP(=O)(CCCC)Cc1ccccc1O | 13.9 |
| O=C(N/N=C/c1ccc(O)cc1)c1csc2c1CCCC2 | -19.7 |
| CC1CCN(C(=O)COC(=O)c2ccc(=O)n(Cc3ccccc3)n2)CC1 | -0.635 |
| O=C1NC(c2ccccc2)=NC1(NS(=O)(=O)c1ccccc1)C(F)(F)F (stereo not shown) | -3.5 |
| Cn1c(SCC(=O)Nc2ccccc2C(F)(F)F)nc2c(c1=O)SCC2 | -57 |
| COc1ccc(-n2c(N)c(C(=O)NCc3ccco3)c3nc4ccccc4nc32)cc1OC | 16.7 |
| COc1ccc(CC(=O)NC(C)CCc2ccccc2)cc1OC (stereo not shown) | 8.96 |
| CCCn1c(=O)c(C(=O)NCc2ccccc2)c(O)c2ccccc21 | 7.64 |

| SMILES | hERG current change (%, negative = inhibition) at 10uM [%] |
| --- | --- |
| O=C(Nc1nccs1)c1ccc(COc2ccc(F)cc2)o1 | 8.63 |
| O=C(CN1CCN(S(=O)(=O)c2ccc(Br)cc2)CC1)Nc1ccc(F)cc1 | -67.8 |
| O=C(c1cccs1)N1CCN=C1SCc1ccccc1 | 7.77 |
| Br.CCCN(CCC)C1CCc2ccc(O)cc2C1 (stereo not shown) | -70 |
| COCCNC(=S)N/N=C1\CC(C)CC(C)(C)C1 (stereo not shown) | 6.32 |
| O=C(O)c1cc(NC(=O)c2cccc(C(=O)Nc3cc(C(=O)O)cc(C(=O)O)c3)c2)cc(C(=O)O)c1 | 15.8 |
| Cc1ccc(-n2c(C)cc(/C=N/Nc3ccc([N+](=O)[O-])cn3)c2C)cc1 | -4.67 |
| COc1ccc(C2C(C#N)=C(N)Oc3n[nH]c(C)c32)cc1CN1CCN(c2ccc(F)cc2)CC1 (stereo not shown) | -65.6 |
| C=CCNC(=O)C(C)N1c2cccc3cccc(c23)S1(=O)=O (stereo not shown) | 9.53 |
| CNC(=O)N1c2ccccc2NC(=O)CC1C (stereo not shown) | 9.32 |
| CCN(CC)CCCNC(=O)c1cc(Nc2ccc(OC)cc2OC)nc2ccccc12 | -36.1 |
| CC(=O)NC(Cc1ccc(F)c(F)c1)C(=O)NC1CCN(C(=O)c2ccc(Cl)cc2)CC1 (stereo not shown) | -56.9 |
| CN(C)C(=O)N1CCNCC1.Cl | 12.8 |
| O=C(NCc1ccco1)C1CCCN(S(=O)(=O)c2ccc(-n3cnnn3)cc2)C1 (stereo not shown) | -61.8 |
| CC(C)Cc1cc(CN2CCCC(CO)(Cc3cccc(Cl)c3)C2)[nH]n1 (stereo not shown) | -52.5 |
| Cc1cc(C)cc(NC(=O)C(c2ccccc2)N2CCN(CC(=O)NC3CC3)CC2)c1 (stereo not shown) | -28.3 |
| Cl.O=C(c1cccc(S(=O)(=O)N2CCCC2)c1)N1CCN(Cc2ccccc2)CC1 | -14.2 |
| CC(C)Oc1ccc(C(CC(=O)O)NC(=O)Cc2ccc(Cl)cc2)cc1 (stereo not shown) | 24.8 |
| CN(Cc1ccccc1)Cc1nc2c(c(=O)n(C)c(=O)n2C)n1Cc1ccccc1Cl | -5.6 |
| CCC(CO)[n+]1c(C)cc(/C=C2\Sc3ccccc3N2Cc2ccccc2)cc1C.[Br-] (stereo not shown) | -75.6 |
| O=C(Nc1cccc(C(F)(F)F)c1)c1cccnc1N1CCCC1 | 13.2 |
| CCC1(C(=O)OC)CCc2c(cc(OC)c3ccccc23)C1=O (stereo not shown) | 3.07 |
| Cc1cccc(Oc2ncc(-c3ccc(Cl)cc3)cn2)c1 | 5.22 |
| CCc1ccc(Nc2nnc(SCC(=O)c3c(N)n(C4CC4)c(=O)[nH]c3=O)s2)cc1 | -17.7 |
| O=c1oc2ccccc2c2c1ncn2C1CCCCC1 | -51.7 |
| COc1ccccc1C(=O)NC(CCSC)C(=O)NCC(c1cccs1)N(C)C (stereo not shown) | 2.41 |
